The text below walks through data of PubChem BioAssay (NCI).

Test in all cases: NCI-60 one-dose screen, 48 h (100 = growth as untreated, 0 = no growth, -100 = all killed)
Holding throughout (conditions): 10 µM

Experiment [1] concerns T-47D breast.
Experiment [2] has as its system BT-549 breast.
In experiment [3] the test system is MDA-MB-435 melanoma.
Experiment [4] concerns SW-620 colon.
Experiment [5] has as its system MCF7 breast.
Experiment [6] has as its system HCT-116 colon.
The test system of experiment [7] is HCC-2998 colon.
The test system of experiment [8] is KM12 colon.

Compounds without any hit were thinned out: in the full panel of roughly 83,000, 20% have a hit.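 Interpretation: 100, growth as untreated; towards 0, rising growth inhibition; 0, no net growth; 0 to -100, cell death. Compounds scoring below 10 were considered active.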 Values without a mark were called inactive. Activity calls are given as the source filed them.

In the case of `CCOC(=O)c1sc2ncnc(Nc3ccc4c(cnn4C(=O)Nc4ccccc4)c3)c2c1C`, the growth in experiment [1] was 51.5%; in experiment [2], 48.9%; in experiment [3] it was 54.2%; in experiment [4], 50%; in experiment [5] it was 55.8%; in experiment [6] it was 34.4%. Further, the results for the growth in experiment [7] and in experiment [8] were 98.4% and 65.5%, respectively.

On to `Cc1nn(-c2ccc(-c3ccc(OC(F)(F)F)cc3)cc2)c2nc(Cc3ccccc3)nc(N)c12`, for which the growth in experiment [1] is 49%; in experiment [2] it was 99.4%; in experiment [3], 83.5%; in experiment [4], 54.4%; in experiment [5], 73.8%; in experiment [6] it was 36.3%. The growth in experiment [7] is 77.2%; in experiment [8], 79.6%.

For `O=C(Nc1cc([N+](=O)[O-])c2[nH]c(=O)c3ccccc3c2c1)C(F)(F)F`, the growth in experiment [1] was 105%; in experiment [2], 86.5%; in experiment [3], 102%; in experiment [4], 64.5%; in experiment [5], 82%; in experiment [6] it was 56.5%. Further, the growth in experiment [7] is 89.3%; in experiment [8], 87.2%.

Consider `CC1/C=C/C=C/C=C/C=C/C=C/C=C/C=C/C(O[C@@H]2O[C@H](C)[C@H](O)[C@@H](O)[C@@H]2N)CC(O)C(C(=O)O)C(O)CC(=O)CC(O)CC(O)CC(O)CC(=O)CCCC(=O)CC(=O)OC1C(C)CC(C)C(O)CC(=O)c1ccc(N)cc1` (stereo not given in full), for which the growth was -87.1% (active) in experiment [1]; -93% (active) in experiment [2]; -93% (active) in experiment [3]; -95.3% (active) in experiment [4]; -87% (active) in experiment [5]; -90.7% (active) in experiment [6]. Further, the growth is -98.1% (active) in experiment [7] and -96% (active) in experiment [8].

Consider `COc1cc(/C=C/c2cc(/C=C/c3ccc(O)c(OC)c3)[nH]c(=O)n2)ccc1O`, for which the growth in experiment [1] was 59.1%; in experiment [2], 55%; in experiment [3], 56.9%; in experiment [4], 43.6%; in experiment [5] it was 52.1%; in experiment [6], 34.7%. Moreover, the growth in experiment [7] is 71%; in experiment [8] it was 29.3%.

Regarding `COc1cc(-c2csc(NC(=O)Nc3ccc(Cl)c(C(F)(F)F)c3)n2)cc(OC)c1OC`, the growth in experiment [1] was -9.38% (active); in experiment [2], -13% (active); in experiment [3], -7.7% (active); in experiment [4], 18.1%; in experiment [5], -9.68% (active); in experiment [6], -19.6% (active). The growth in experiment [7] was 21.4%; in experiment [8], 9.25% (active).

For the molecule `COc1cc(C(=O)/C(C)=C/c2c[nH]c3ccccc23)cc(OC)c1OC`, the growth in experiment [1] is 53%; in experiment [2], -9% (active); in experiment [3] it was 5.74% (active); in experiment [4], 29.9%; in experiment [5] it was 15.4%; in experiment [6], 2.11% (active). For the same molecule, the growth in experiment [7] was 15.2%; in experiment [8], 16.5%.

Take `CN1CCN(C2=Nc3ccccc3Oc3ccc(Cl)cc32)CC1`: the growth in experiment [1] is 81.3%; in experiment [2], 111%; in experiment [3], 96.9%; in experiment [4], 96.2%; in experiment [5] it was 97.4%; in experiment [6] it was 92.4%. Besides, the growth in experiment [7] is 116%; in experiment [8], 102%.

For the molecule `N=C1S/C(=C/c2ccc(-c3ccc4c(c3)C(=O)NC4=O)o2)C(=O)N1c1ccc(Br)cc1`, the growth in experiment [1] is 19.9%; in experiment [2], 60.3%; in experiment [3] it was 39.1%; in experiment [4], 48.5%; in experiment [5] it was 3.39% (active); in experiment [6], 31.8%. Moreover, the growth is 89% in experiment [7] and 46.4% in experiment [8].

Take `NS(=O)(=O)c1ccc(Br)cc1`: the growth was 84.7% in experiment [1]; 87.6% in experiment [2]; 105% in experiment [3]; 112% in experiment [4]; 94% in experiment [5]; 81.4% in experiment [6]. In addition, the growth in experiment [7] was 108%; in experiment [8], 99.5%.

In the case of `O=S(=O)(NCCCNc1nccc(-c2cn(-c3ccccc3)nc2-c2ccc(Cl)c(O)c2)n1)c1ccccc1`, the growth was 42.9% in experiment [1]; 75.9% in experiment [2]; 68.7% in experiment [3]; 102% in experiment [4]; 33% in experiment [5]; 53.1% in experiment [6]. Moreover, the figures for the growth in experiment [7] and in experiment [8] were 91.6% and 56.7%, respectively.

Take `COc1ccc(-c2cc(-c3ccc(Cl)cc3)nc(SCCCCCCC(=O)NO)n2)cc1OC`: the growth in experiment [1] is 36.1%; in experiment [2], 79.6%; in experiment [3], 69.1%; in experiment [4], 46.3%; in experiment [5] it was 24.6%; in experiment [6], 41.8%. For the same molecule, the growth in experiment [7] is 80.3%; in experiment [8] it was 69.4%.

Turning to `S=C(NCc1ccccc1)NCc1ccccc1`, the growth is 94.6% in experiment [1]; 95.4% in experiment [2]; 101% in experiment [3]; 100% in experiment [4]; 96.3% in experiment [5]; 97.3% in experiment [6]. The figures for the growth in experiment [7] and in experiment [8] were 111% and 102%, respectively.

Regarding `N#CC1=C(N)Oc2cc(N)ccc2C1c1cccnc1` (stereo not given), the growth is 94.2% in experiment [1]; 88.4% in experiment [2]; 71.8% in experiment [3]; 90.1% in experiment [4]; 89.4% in experiment [5]; 88.3% in experiment [6]. Besides, the growth was 82.4% in experiment [7] and 89.7% in experiment [8].

On to `Cc1ccccc1N1C(=O)c2cc(S(N)(=O)=O)c(Cl)cc2NC1C` (stereo not given), for which the growth is 104% in experiment [1]; 96.6% in experiment [2]; 112% in experiment [3]; 108% in experiment [4]; 94.2% in experiment [5]; 102% in experiment [6]. The figures for the growth in experiment [7] and in experiment [8] were 107% and 108%, respectively.
